Screening results: PubChem BioAssay, several laboratories
In the library only some 1.5% were active in any assay of this set; here they are far more common.
PriA SSB inh – blocks PriA binding to SSB C-terminal tail | AlphaScreen SSBct-PriA binding, biotinylated peptide | inhibition, % at 33 µM | 430,000 compounds, 0.6% hits; in the data active = inhibition mostly above about 37%, no sharp cut-off; inactive = mostly below about 20%;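 note: plate controls were negative control peptide for no effect and reference peptide for full effect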
BH1578 lux ind – induces V. cholerae light production without autoinducers; V. cholerae BH1578 lux reporter, luminescence, 6 h; activation, % at 18.7 µM; AID 588436; 350,000 compounds, 0.16% hits; in the data active = activation mostly above about 9.7%, no sharp cut-off
TcdB GH inh – blocks C. difficile toxin B glycohydrolase activity; AID 652162; inhibition, % at 9.99 µM; TcdB glycohydrolase enzymatic assay, plate reader; P18177; 350,000 compounds, 0.24% hits; in the data active = inhibition above about 10%
PrPC TRFRET – inhibitors of human cell surface prion protein PrPC | P04156 | TR-FRET read-out | inhibition, % at 13.8 µM | 370,000 compounds, 0.43% hits | AID 720596; in the data active = inhibition above about 24%; note: 0% = median of the test wells and 100% = reference compound wells
CCHFV vOTU inh – CCHFV vOTU protease inhibition. 370,000 compounds, 0.55% hits. AID 651958. Pep-AMC fluorescence. inhibition, % at 11.5 µM; in the data active = inhibition above about 30%; note: 0% = vehicle wells with enzyme and 100% = no enzyme wells
DUSP3 inh – inhibitors of human VHR1 phosphatase (DUSP3). P51452. recombinant VHR phosphatase, pNPP absorbance. inhibition, % at 13.3 µM. 290,000 compounds, 0.52% hits. AID 1654; in the data active = inhibition above about 50%
Active calls of the source: *; i = inactive; . = not tested or not shown; + = active, no number.

SMILES	PriA SSB inh	BH1578 lux ind	TcdB GH inh	PrPC TRFRET	CCHFV vOTU inh	DUSP3 inh
O=C(NC1CCN(C(=O)Nc2cccc(F)c2)CC1)c1ccco1	58*	-4	-1	6	5	26
COc1ccc2c(C)c(CC(=O)N3C[C@H]4C[C@H](C3)c3cccc(=O)n3C4)c(=O)oc2c1OC	0	.	.	.	.	.
Cc1ccc2[nH]c(-c3cccc(N)c3)cc2c1	39*	0	.	4	2	15
O=C(COc1ccc(Cl)cc1)NCc1nnc2c3ccccc3c(-c3ccccc3)nn12	3	-1	.	-2	-9	51*
[O-][n+]1cccc2cccc(O)c21	14	i	1	-8	0	.
COc1ccc(Nc2ccc(C(F)(F)F)cc2[N+](=O)[O-])cn1	46*	6	2	-10	2	-6
O=C(N/N=C/c1cccc([N+](=O)[O-])c1)c1cccc2cc[nH]c12	.	0	2	-5	-5	52*
CN(C)CCN(C(=O)c1ccc2ccccc2c1)c1nc2ccc(Br)cc2s1	4	-1	3	9	-6	-12
CC(=O)c1ccc(NC(=O)CN2CC(c3nc(C4CC4)no3)C2)cc1	-2	.	.	.	.	.
CC1CCCN(C(=O)c2ccc3nc[nH]c3c2)C1 (stereo not drawn)	8	0	.	-1	0	52*
COc1ccccc1OCC(=O)NCCc1ccc2c(c1)CCCN2C	45*	.	.	.	.	.
Cc1nn(C)cc1/C=N/NC(=O)c1ccco1	i	i	0	5	6	16
COc1cc2c(cc1OC)C(c1cccc(Br)c1)CC(=O)N2 (stereo not drawn)	6	i	1	10	-13	47
CCCCC(Sc1ccc2nnc(-c3ccccn3)n2n1)C(=O)O (stereo not drawn)	94*	.	.	.	.	.
O=C(NCc1ccccc1)[C@@H]1CCCN1C(=O)[C@@H]1CCCN1C(=O)c1cccs1	.	.	12*	-6	-4	.
C[C@@H]1CN([C@@H](C)CO)S(=O)(=O)c2ccc(-c3ccncc3)cc2O[C@H]1CN(C)Cc1ccccc1	.	.	0	.	.	.
COC(=O)C(=NNc1ccc(Cl)cc1)Sc1nnc(-c2ccc(OC)cc2)n1C	116*	.	.	.	.	.
CCS(=O)(=O)NCc1ccc2c(c1)cc(C)n2C	10	0	3	-6	-4	2
COc1ccc(C(=O)/C=C2\C(=O)Nc3ccccc32)cc1	3	.	.	.	.	.
CN1/C(=C\C(=S)NC(=O)c2ccccc2Cl)C(C)(C)c2ccccc21	17	i	1	6	-4	4
Cc1csc(C(=O)NCc2nn(CCN3CCCC3)c(=O)c3ccccc23)c1	45*	.	.	.	.	.
COc1ccc(OC)c(-c2cc(C3CCN(c4ncccc4[N+](=O)[O-])CC3)[nH]n2)c1	65*	i	.	3	11	-4
NNC(=O)CCc1nc2ccc(O)cc2[nH]1	-5	0	14*	3	3	34
O=C(N/N=C/c1cccc2cccnc12)c1ccccc1	+	.	.	.	.	.
O=C1C2N=NN(Cc3nc(-c4ccccc4Cl)no3)C2C(=O)N1c1ccc2c(c1)CCC2 (stereo not drawn)	2	.	.	.	.	.
SMILES	PriA SSB inh	BH1578 lux ind	TcdB GH inh	PrPC TRFRET	CCHFV vOTU inh	DUSP3 inh
O=[N+]([O-])c1ccccc1Nc1nc(-c2ccccn2)cs1	80*	.	.	.	.	.
CCOc1ccc(NC(=S)c2ccc3ccccc3n2)cc1	-3	0	1	3	26	0
CCOc1ccc(NC(=O)CSc2nnc(C3CC3)n2C2CC2)cc1	-10	-1	1	7	2	.
COC(=O)C1CCN(c2c(C)cnc3c2c(=O)n(C)c(=O)n3C)CC1	-7	.	.	.	.	.
COc1ccc(C=NNc2ccc(S(=O)(=O)Nc3ccccc3C(=O)O)cc2[N+](=O)[O-])c(OC)c1	46*	2	1	.	.	.
Oc1ccc(C=NNc2ccnc3cc(Cl)ccc23)c(O)c1O	-3	.	.	.	.	.
O=C(Cc1ccc(Cl)cc1)Nc1ccccc1Sc1ccccc1	-3	-1	.	4	-4	-8
O=C(Cc1csc(NC(=O)c2ccc(=O)[nH]c2)n1)NCCc1ccc(Cl)cc1	6	.	.	.	.	.
O=C1C2CCCCC2C(=O)N1c1ccc(NC2CCN(Cc3ccccc3)CC2)c([N+](=O)[O-])c1 (stereo not drawn)	31	0	2	-19	0	14
O=C(COC(=O)c1ccc(F)cc1F)c1ccc[nH]1	-6	i	10*	-3	1	.
N#Cc1nc(COc2ccccc2F)oc1NCCc1ccccc1	43*	i	.	10	11	-13
O=C(NC(=S)NC1CCS(=O)(=O)C1)c1ccccc1 (stereo not drawn)	-2	i	0	-1	12	2
COc1ccc(C(=O)Nc2ccc(OCC(=O)N3CCOCC3)cc2)c(OC)c1OC	-2	0	1	0	7	57*
CCOC(=O)c1c(NC(=O)c2noc(C)c2[N+](=O)[O-])sc(C(C)=O)c1C	59*	0	-1	12	-4	24
Cc1ccc(CNC(=O)CSc2c3c(nc4cc(Cl)ccc24)CCCC3)o1	4	26*	.	18	14	25
Cc1ccc(NC(=O)Oc2ccccc2)cc1N1CCCC1=O	-18	.	.	.	.	.
O=C(NCc1cccnc1)c1cc(C2CCCCN2S(=O)(=O)c2cccc3cccnc23)on1 (stereo not drawn)	.	5	10*	4	1	.
O=c1cc(O)c2ncccc2[nH]1	129*	.	.	.	.	.
C=C1CC(c2ccc(-c3ccccc3)cc2)OC1=O (stereo not drawn)	.	.	-1	.	.	.
Cc1[nH]n(-c2ccccc2)c(=O)c1C1OC(=O)c2ccccc21 (stereo not drawn)	2	.	.	.	.	.
O=C(Cc1ccccc1)NCC(=O)N/N=C/c1ccc([N+](=O)[O-])s1	.	0	0	-50	31*	31
C=CCC(C(=O)OC)(C(=O)OC)c1ccc([N+](=O)[O-])cn1	-2	-1	.	-9	-2	52*
Cc1cc(=O)oc(C)c1C(=O)NCC(C)NC(=O)c1c(C)cc(=O)oc1C (stereo not drawn)	-10	1	.	-6	-7	54*
O=C(Cc1ccc(F)cc1)Nc1ccc(Cl)cn1	-7	1	1	9	5	60*
Cc1ccc(C2(C)NC(=O)N(CC(=O)Nc3nc(-c4ccccn4)cs3)C2=O)cc1 (stereo not drawn)	85*	i	0	5	8	.
SMILES	PriA SSB inh	BH1578 lux ind	TcdB GH inh	PrPC TRFRET	CCHFV vOTU inh	DUSP3 inh
CC(=O)N1CCc2ccc(NS(=O)(=O)c3ccccc3)cc2C1	1	.	.	.	.	.
Cc1cccc(C)c1OCc1cc(C(=O)N2CCN(Cc3nccn3C)CC2)no1	4	-1	1	-1	-1	58*
COP(=O)(OC)c1nc(-c2ccccc2)oc1NCc1ccccc1	18	-4	.	7	-21	12
O=C(NCC1CCN(c2ccccn2)CC1)Nc1ccc(Cl)c(Cl)c1	-6	.	.	.	.	.
C#CCSc1nnnn1-c1ccc(Br)c(C)c1	83*	-1	1	0	-3	21
CCN(Cc1ccccc1)C(=O)[C@H](C)n1nc(C)ccc1=O	-9	.	.	.	.	.
O=C(CC1CSc2nc3c(c(=O)n21)CCCC3)NC1CC1 (stereo not drawn)	-8	.	.	.	.	.
Cc1cc(C)n(-c2nnc(C)c(=O)[nH]2)n1	74*	0	.	-1	2	11
O=C1c2cccc(O)c2C(=O)c2c(O)cccc21	.	.	.	.	.	5
O=C(CNC(=O)c1ccccc1Br)NN=Cc1ccc(O)cc1	1	.	.	.	.	.
CN1C=CC(=CC=C2C=CC(=O)C=C2)C=C1	-11	-1	27*	-29	14	32
O=C1CNC(=O)CN1	-9	.	.	.	.	.
NNc1nc(N)nc(-c2ccccn2)n1	152*	.	.	.	.	.
CCN1C=CC=C/C1=C(/C#N)c1nc(-c2ccccc2)cs1	108*	.	.	.	.	.
CSc1ccc(/C=N/N2CCN(Cc3ccc(Cl)cc3)CC2)cc1	.	i	11*	-1	2	10
